From PubChem BioAssay
ALOX12 inh: inhibitors of human 12S-lipoxygenase ALOX12. Potency, µM (series often up to 108 µM), without a hit: at the top dose activity change, negative = inhibition, actives largely listed as inhibitors. actives 1.1% (n = 580,000). AID 1671190. P18054. purified 12hLO, xylenol orange hydroperoxide absorbance; further: on the % scale 0 is the no-effect control and ±100 the full control effect
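Purified human 12hLO (150 nM final) in 25 mM Hepes, 0.01% Triton X-100, pH 7.0 was preincubated 15 min at room temperature with compound. Then 40 uM arachidonic acid was added, 30 min. Hydroperoxide was read by Fe-XO absorbance ratio 573/405 nm.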
G9a block: blocks human histone lysine methyltransferase G9a | Q96KQ7 | G9a H3K9 monomethylation, AlphaScreen, 2 h | Potency, µM (series often up to 102 µM), inactives show at the top dose activity, negative = inhibition, usual class: inhibitors | actives 8.8% (n = 350,000) | AID 504332; further: on the % scale 0 is the no-effect control and ±100 the full control effect; nearly all actives have a fitted effect of over 75% in size
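Chemiluminescent proximity detection of H3K9 monomethylation, read after 10 min bead incubation in the dark. Reaction: 20 nM G9a, 500 nM biotin-H3K9 peptide, 20 uM SAM cofactor, 2 h, room temperature, following 15 min enzyme-compound preincubation.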
VDR inhibitor: inhibitors of human vitamin D receptor | Potency, µM, for inactives: max response, negative = inhibition, most hits filed as inhibitors | AID 504847 | actives 0.93% (n = 400,000) | VDR-SRC2-3 peptide fluorescence polarization, 2 h | P11473; further: on the % scale 0 is the no-effect control and ±100 the full control effect
Target sequence (P11473 whole entry, looked up): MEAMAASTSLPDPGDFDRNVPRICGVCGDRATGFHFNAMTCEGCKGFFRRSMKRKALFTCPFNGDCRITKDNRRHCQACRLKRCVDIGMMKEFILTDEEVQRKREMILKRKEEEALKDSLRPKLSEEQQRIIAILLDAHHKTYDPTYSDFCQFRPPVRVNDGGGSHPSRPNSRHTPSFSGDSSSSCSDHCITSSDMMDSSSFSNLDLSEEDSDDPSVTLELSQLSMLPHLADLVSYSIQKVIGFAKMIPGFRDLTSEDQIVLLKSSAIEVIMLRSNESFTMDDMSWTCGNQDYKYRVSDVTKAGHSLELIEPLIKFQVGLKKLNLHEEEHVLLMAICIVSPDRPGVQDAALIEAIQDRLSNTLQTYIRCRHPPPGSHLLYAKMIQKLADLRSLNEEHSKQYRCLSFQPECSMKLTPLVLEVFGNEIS
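FP read-out; VDR + SRC2-3 coactivator peptide; 23 nl compound by pintool; 2 h RT incubation; reagents held at 4 deg C, protected from light.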
Glioma ERSR ind: inducers of ER stress response in human glioma cells; U87-MG GRP78 promoter luciferase reporter, 16 h; AID 602332; Potency, µM, inactives show at the top dose activation, actives largely listed as activators; actives 0.02% (n = 420,000); further: series mostly up to about 76 µM; % of control where 0% means no effect; nearly all actives have a fitted effect of over 35% in size
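Stably transfected U87-MG human glioma cells carrying a GRP78-based luminescent sensor were seeded at 1000 cells/well, pin-dosed with compounds and incubated 16 h. Luciferase reagent was then added, and end-point luminescence was read after 10 min at room temperature.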
Sfp inh: inhibitors of Bacillus subtilis Sfp phosphopantetheinyl transferase. Biochemical Sfp PPTase activity, qHTS. actives 3.5% (n = 310,000). AID 1490. Potency, µM, without a hit: largest response in the series, negative = inhibition, actives largely listed as inhibitors. Q9F4F7;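 further: the enzyme is Sfp with the accession as filed and its product quenches rhodamine fluorescence; 0% = enzyme reaction without inhibitor and -100% = no enzyme wells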
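Sfp 15 nM + cpd, 15 min RT; start w/ rhodamine-CoA 5 uM, BHQ-2-YbbR 12.5 uM (final); 50 mM Hepes pH 7.6, 10 mM MgCl2, 0.01% NP-40, 0.01% BSA; read 525/598 nm at 0 and 30 min.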
Numbers without * were called inactive; u = inconclusive; x = no result shown; ! = not confirmed by another sample; [ ] = dose if it differs, or a comment. The entries come from a sample that favours hits as a whole. The call rests on the fitted dose curve; in most records, active means well fitted curve in the direction sought with a large enough effect; inconclusive means small, poorly fitted or top-dose-only effect, or another doubt; inactive means no such curve, though single readings can be large; an effect the other way counts as inactive or inconclusive. Potency means the concentration at half of the fitted maximal effect.

SMILES	ALOX12 inh	G9a block	VDR inhibitor	Glioma ERSR ind	Sfp inh
Cc1ccc(C2Cn3nnc(C(=O)N4CCN(C(=O)c5c(F)cccc5F)CC4)c3CO2)cc1 (configuration not stated)	16%	x	x	x	x
CN1C(=O)Cc2cc(-c3csc(Nc4ccccc4)n3)ccc21	-35%	x	x	x	x
O=S(CC(O)c1ccccc1)c1ccccc1 (configuration not stated)	28µM*	x	x	0%	x
C=CCn1c(O)c(CN2CCCCC2)c(C)c(C#N)c1=O	-7%	50µM*	u	-1%	-8%
CCOC(=O)c1ccc(NC(=S)NCCc2ccccc2F)cc1	40µM*	-11%[59 µM]	8%	-4%	21%
Cc1sc(NC(=O)c2ccc(Cl)c(S(=O)(=O)N3CCOCC3)c2)nc1-c1ccc(F)cc1	-29%	x	x	x	x
COc1cccc(CNC2CCCCCCC2)c1OC	0%	x	5%	-4%	-4%
CCOC(=O)COc1c(Cl)cc(C2NC(=S)NC(c3ccccc3)=C2C(C)=O)cc1OC (configuration not stated)	u	-9%[59 µM]	-29%	-13%	-5%
COC(=O)CC1Oc2ccc(C)cc2NC1=O (configuration not stated)	239%	4%	0%	-2%	-4%
CCN(CC)c1ccc(/C=N/n2c(-c3ccccc3Br)n[nH]c2=S)cc1	u	2.8µM*	-11%	-3%	u
COC(=O)Cn1c(=O)c2c(nc(-n3nc(C)cc3C)n2CC(C)C)n(C)c1=O	13%	x	x	x	x
COc1ccc(-c2csc(=Nc3ccccc3)n2CCO)cc1F	u	16µM*	-23%	2%	x
CCc1nnc(NC(=O)CCc2ncc(-c3ccccc3)o2)s1	9%	x	x	x	x
C[n+]1cc(-c2ccccc2)n2c1CCCCC2	x	71µM*	-11%	-4%	10%
CCOC(=O)C1=C(CNCc2ccccc2)NC(=O)NC1c1ccccc1 (configuration not stated)	-22%	x	x	x	x
COc1ccc(/C=C/C(=O)Nc2cc(S(=O)(=O)N3CCCCC3)ccc2N2CCCCC2)cc1OC	-40%	4%[59 µM]	9%	-1%	12%
CC1=CC(C)(C)Nc2ccc(OC(=O)c3cccnc3)cc21	-2%	45µM*	-12%	-8%	u
CNC(=S)N/N=C(\C)c1cccc(C(F)(F)F)c1	22µM*	-12%[0.0925 µM]	-2%	-4%	-12%
c1ccc(N2CCN(c3nc(NCc4ccco4)c4ccccc4n3)CC2)cc1	u	45µM*	7%	-9%	32µM*
O=C1/C(=C/c2ccccn2)SC(=S)N1Nc1ncc(C(F)(F)F)cc1Cl	u	x	28µM*	-2%	x
CCCNC(=O)c1cc(-c2ccc(OC)cc2OC)nc2ccccc12	13µM*	x	x	x	x
COc1ccc(OC)c(NC(=O)c2c(NC(=O)CCC(=O)O)sc3c2CCCCC3)c1	u	45µM*	u	-7%	50µM*
COc1ccccc1Nc1nc(-c2cccc([N+](=O)[O-])c2)nc2ccccc12	u	21%[0.501 µM]	-13%	1%	79µM*
Cc1ccc(-c2cc(Nc3ccccc3C(F)(F)F)nc(C)n2)cc1	16µM*	x	x	x	x
Cc1ccc(F)cc1NC(=O)C(C)(C)c1ccccc1	-26%	x	x	x	x
SMILES	ALOX12 inh	G9a block	VDR inhibitor	Glioma ERSR ind	Sfp inh
COc1ccc(CNc2oc(/C=C/c3ccc(F)cc3)nc2C#N)cc1	-16%	x	x	x	x
Cn1cccc1/C=N/NC(=O)Cc1ccccc1	-7%	x	-14%	2%	-15%
COc1ccc(N=C2NC(=O)/C(=C\C=C\c3ccco3)S2)cc1	u	7.1µM*	1%	10%	u
Clc1ccc(CSc2nnc(-c3cccnc3)o2)cc1	-30%	16%[0.501 µM]	26%	0%	9%
COc1ccc(C2=[N+](C)CCn3cccc32)c(OC)c1	u	7.1µM*	-12%	-3%	18%
Cc1nc(N2CCCC2)ncc1-c1cc(=O)[nH]c(N2CCc3ccccc3C2)n1	-5%	x	x	x	x
